The values that follow come from PubChem BioAssay AID651558 (National Center for Advancing Translational Sciences (NCATS), 2012).

About 480 (40%) of roughly 1,200 compounds were called active. Not shown: some 29% with an inconclusive outcome. The list shows a part of the results. A number with no mark means an inactive call. Calls come from the whole dose curve; as a rule, active = well fitted inhibition curve with a large enough effect; inconclusive = small, poorly fitted or top-dose-only effect; inactive = no such curve, though single readings can be large or run the other way.
% is set by controls: 0 for no effect and ±100 for the full control effect; potency is the fitted concentration of half-maximal effect.

A short description of this assay: qHTS Assay to Find Inhibitors of Chronic Active B-Cell Receptor Signaling: Hit Validation in Primary Screen. Note: nearly all actives have a fitted effect of over 75% in size. To be noted: ABC-DLBCL IkB-luc/CBR ratio luminescence, 4 h; series mostly up to 46.1 µM; activity change, negative = inhibition: at the top concentration. An excerpt: Diffuse large B-cell lymphoma (DLBCL) is the most common category of non-Hodgkin lymphoma, with ~20,000 new cases per year in the United States. DLBCL should be regarded as a collection of different neoplasms. Microarray gene expression analysis has defined two principal types of DLBCL, named for their similarity to normal B cell stages or activation states: a germinal center B-cell (GCB) type, and an activated B-cell (ABC) type. In ABC-DLBCL, a constitutive high-level activity of the NF-kappaB family of transcription factors has been observed (1) and NF-kappaB target genes are more highly expressed in ABC primary tumors than in GCB tumors. Functional studies have shown a constitutive high-level activity of the IkappaB (inhibitor of kappa-B) kinase (IKK) complex. […] Further analysis of DLBCL primary tumors for NF-kappaB target gene expression imply that although CARD11 is required for constitutive IKK activity in all ABC-DLBCL lines, mutations in CARD11 may be the root cause of IKK activation only in lines or tumors with such mutations. In other words, CARD11 mutations may explain NF-kappaB activation in only 10% of ABC-DLBCL cases. […] This process has been termed 'chronic active BCR signaling' (CABS). The goal of this screen is to find small-molecule inhibitors of the CABS pathway found in ABC-DLBCL lines using a cell-based assay that measures IkappaBalpa stability, which has already been extensively validated in the OCI-Ly3 line (PubChem AID:445; REF: 4). […] A cell-sensor assay for I-kappa-B-alpha stabilization has been developed. The assay uses green (CBG68) and red (CBR) emitting beetle luciferases [Chroma-GloTM developed by Promega Corp.] where the green luciferase is fused to IkappaBalpha and the red luciferase is present in its native state. Both luciferase genes are stably present in the TMD8 human ABC DLBCL cell line, but their expression is under the control of tetracycline-inducible promoters. Following the addition of doxycycline to induce expression of the luciferases, the green luminescence in control cultures rises only slowly because the CBG fusion partner IkappaBalpha is targeted by IKK activity for rapid degradation. In contrast, green luminescence rises rapidly in the presence of proteasome inhibitors or IKK inhibitors. The rise in red luminescence of CBR is not affected by proteasome or IKK inhibitors, and serves as normalization for cell number and nonspecific effects. Compounds were screened as a concentration-titration series that ranged from 46 uM to 3 nM. NIH Molecular Libraries Probe Production Network [MLPCN] NIH Chemical Genomics Center [NCGC] MLPCN Grant: R03 DA031086 PI Name: Dr. R. Eric Davis
Cells were seeded in 1536-well plates at 5000 cells/4uL in IMDM medium containing 0.5% FBS, w/o phenol red, 1% penicillin/streptomycin. Then, 23 nL of compounds or DMSO were delivered to each well using a pin tool. One uL 20ng/ml doxycycline was then dispensed into white solid 1536-well plates and the plates were incubated at 37C/5% C02 in a cell incubator for 4 hrs. Then 4 uL luminescent substrate mix (in-house prepared: 150 mM Tris-Cl, pH 7.6, 3 mM MgCl2, 1% Triton X-100, 5 mM DTT, 0.2 mM CoA, 0.15 mM ATP, 5 mM D-luciferin, final concentrations) was added to each well. The plate was incubated at r.t. for 10-15 min. The plates were measured on a ViewLux plate reader for green luminescence (540/20 nm filter) and red luminescence (618/8 nm filter). The green and red luminescent signals were corrected for red and green luminescence filter overlap using previously determined filter calibration constants (determined using the procedure outlined in the Promega Technical Manual; REF 4). The %Activity was determined from the ratio of corrected green/red luminescent values. MG132 were used as control. Green luminescent and ratio %Activity was determined by normalizing to the difference in signal between basal cells (0% Activity) and cells incubated with 10 uM of the proteasome inhibitor MG-132 (100% Activity). […]
For orientation: qHTS replaces the single test concentration by a dilution series.
With `CCC(=NCCC(c1ccccc1)c1ccccc1)c1c(O)[nH]c(=O)[nH]c1=O`, the Potency is 20.6 µM (active).

For `O=c1c2ccccc2nc(/C=C/c2ccc([N+](=O)[O-])o2)n1-c1ccc(O)cc1`, the Potency was 4.11 µM (active).

`COc1cc([C@@H]2c3cc4c(cc3[C@H](O)[C@H]3COC(=O)[C@H]23)OCO4)cc(OC)c1OC`: the Potency was 0.0461 µM (active).

For `Cc1cc(C)c(C(=O)CN2CCOCC2)c(C)c1`, the “activity change, negative = inhibition” value was -10.1%.

For `CCc1ccccc1N1C(=O)/C(=C/c2ccc(N3CCN(C)CC3)o2)C(=O)NC1=S`, the “activity change, negative = inhibition” value was 27.4%.

Consider `CCCCOCCCn1c(N)c(C(=O)OCCOC)c2nc3ccccc3nc21`, for which the “activity change, negative = inhibition” value was 7.36%.

As to `COc1cc2c(cc1O)CC[C@@H]1[C@@H]2CC[C@]2(C)[C@@H](O)CC[C@@H]12`, the Potency was 18.4 µM (active).

For `COc1ccc(C=C2C(=O)N(C)C(=O)N(C)C2=O)cc1COc1ccc(NC(C)=O)cc1`, the “activity change, negative = inhibition” value was -14.9%.

For `COc1cc2c(c(OC)c1OC)-c1ccc(O)c(=O)cc1C(NC(C)=O)CC2` (stereo unspecified), the Potency was 0.231 µM (active).

For `CN(C)C(=S)SSC(=S)N(C)C`, the Potency was 16.4 µM (active).

Take `COc1ccc(C(=O)Oc2cccc3cccnc23)cc1S(=O)(=O)N1CCOCC1`: the “activity change, negative = inhibition” value is -4.8%.

In the case of `COc1ccc(-c2nn(CCC#N)cc2C(=O)Nc2ccc(C(C)=O)cc2)cc1[N+](=O)[O-]`, the “activity change, negative = inhibition” value was 81.1%.

For the molecule `CC[C@]12CC[C@H](O)CC1=CCC1C2CC[C@]2(C)C(=O)CCC12` (stereo partly specified), the “activity change, negative = inhibition” value was -9.41%.

For the molecule `COc1cc2c(c(OC)c1OC)-c1ccc(O)cc1[C@@H](NC(C)=O)CC2`, the Potency was 0.461 µM (active).

For the molecule `C=CC[C@@H](CC/C=C/C=C/CC/C=C\[C@@H]1CSC([C@@H]2C[C@@H]2C)=N1)OC`, the Potency is 0.82 µM (active).

On to `C/C(=N\N1CCCCC1)c1c(O)[nH]c(=O)[nH]c1=O`, for which the “activity change, negative = inhibition” value is -16.6%.

For the molecule `CCNC(=O)[C@H]1O[C@@H](n2cnc3c(N)ncnc32)[C@H](O)[C@@H]1O`, the Potency was 0.13 µM (active).

Take `C#CCOc1cc(C2C3=C(COC3=O)Nc3cc4c(cc32)OCO4)ccc1OC` (stereo unspecified): the Potency was 1.46 µM (active).

For `O=c1c2ccccc2[se]n1-c1ccccc1`, the Potency is 20.6 µM (active).

In the case of `COc1cc(C2c3cc4c(cc3CC3COC(=O)C32)OCO4)cc(OC)c1OC` (stereo unspecified), the “activity change, negative = inhibition” value was 56.7%.

Turning to `O=C1C(=O)c2cccc3cccc1c23`, the Potency was 18.4 µM (active).
